Source: the supplement of paper PMC12632987
Over roughly 1,800 sequences, “median log2 fold change of GCK-ALFA target abundance (FLAG IP / Myc IP barcode read proportion)” has its median near 0.14; the lowest 2% begin near -0.84. This excerpt belongs to a sample that is enriched for the lowest values.

T1: TRAF2, Q12933
T1 chain: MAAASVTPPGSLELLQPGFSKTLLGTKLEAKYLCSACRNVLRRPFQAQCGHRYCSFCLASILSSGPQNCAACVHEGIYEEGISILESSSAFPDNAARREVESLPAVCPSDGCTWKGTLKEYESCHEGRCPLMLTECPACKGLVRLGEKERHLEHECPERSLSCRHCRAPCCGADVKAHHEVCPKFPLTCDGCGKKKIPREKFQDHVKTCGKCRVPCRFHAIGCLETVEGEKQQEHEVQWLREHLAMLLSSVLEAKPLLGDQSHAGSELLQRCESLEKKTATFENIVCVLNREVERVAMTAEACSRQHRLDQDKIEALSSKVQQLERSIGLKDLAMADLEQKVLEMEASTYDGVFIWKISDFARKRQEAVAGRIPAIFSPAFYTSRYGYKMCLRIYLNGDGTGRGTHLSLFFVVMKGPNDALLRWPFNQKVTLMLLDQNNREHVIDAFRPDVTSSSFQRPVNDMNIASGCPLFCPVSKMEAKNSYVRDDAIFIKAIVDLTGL

B1: traf2_out_3_89_2284 (protein)
chain: SHHMEALIEEARKIAEAYAKGFRKSLTFVAKQMVAEGHSLETLEGVANAAKTALVEEFRESLKERGLDEETIKEIVEELRKKLDEIVKEVIAEAKKARAA
B2: traf2_out_6_156_2424 (protein)
chain: MLEKIIKEAEEKIKKEIKKLAEASEEKKIKYISDIAGAVYKALQKMREAGASVEEIKEAIERLKKVAEKEAKKAGLDKDTRDLLLASINAVGEVALREAK
B3: traf2_out_1_158_908 (protein)
chain: STDVSTLHAVATSIAEVYAEEAKERGLEKAAELLKKLKKEIEKLYEANKDASLEEMAAKVLELIKKFEEESKSFDPETREFVEIAFRQIRSGILQVVKLA
B4: traf2_out_5_63_2366 (protein)
chain: SAAEEERRRLREEARLIEAAIRAVIDGREEEARRLLAEAEARGIDWRTVALYFRGMARALRLQNEPQEKIERMERAAEEARARAEAAAAAAAAAAAAAAA
B5: traf2_out_20_38_2025 (protein)
chain: SEEEEEEKKLEELIKVANDAYDAATAEIAALKAEGKSVEEIAEWAKEKIKEILDKVGLEEEKEELIADVDRVLDSPDALTLIARILARAVAKAKQKELQE
B6: traf2_out_20_3_2078 (protein)
chain: SELEAELERELDRALALLRQAAARADPETAARLDALIARLRASRELSIEDRLVAISAVRREVRALAEEARAAGRADLAALLDAAADALNRAAQLAYEILE
B7: traf2_out_17_178_1662 (protein)
chain: SKEEERKKISELTDELIDLAEDAAERMLELAEKEGDVSEEELEELREARRRGSATDVLALGERLIPKLKNSEELGALLEEFKARYRELSKEIAEAYERYE
B8: traf2_out_1_27_1014 (protein)
chain: SDEELTKLIKETDKKIAEVSLEEAKKVVKEALKEAAKLGPEDAMVLANTLIASQLDEERLKAIAEAAVEAFKELGFPEEDIERLKRIAESVLKLNKKVLA
B9: traf2_out_11_104_655 (protein)
chain: LTREQAREFNDFAMEARDRAREIAEAVAAELEARGHTEEAARVRALLNDPGAGISSFRNLLEELKPRLDAESRKVADAAIEELRRLQREVSEKLNELLAK
B10: traf2_out_20_3_2147 (protein)
chain: EELERELAEELERAKALLAEAAALADPETAARLEALRERLEASRALSPSDQLVVVSEVRREVRLLAQEARAAGDEELAALLEEAAAALNRAANLLMRIIE
B11: traf2_out_13_95_1174 (protein)
chain: EEEKTKKEREIASEAYDEREEVMTAYKEAVVALLGDPAAAALMDEVVRNMNEFTLEHATAQLVAAHPEKAAELQALRDEALAKMKEINKKYTEKLNEIEK
B12: traf2_out_14_149_1247 (protein)
chain: SHMAETLRAAAELNERIAKALEEILKLLEAGKLEEAKAALEAAIKEAEALGEELGVTTSGIFEMEHILKLLKEDPEEAKKAVKEAAERARDAAEVLRSIA
B13: traf2_out_17_162_1536 (protein)
chain: SPEDERLAELQKRLEELEKKLEELEKKLKNIEKLSKEELTDLLVEASELRREARELAEELRELAEKTGSPEAEELRERAEELAEKLQRIANEIYKELEKK
B14: traf2_out_17_178_1708 (protein)
chain: TKEEARKRISEATDEMIDLAEEAAARLLEIAEREGSLSPEELAALRRARRLGSARTTIALMERAIPRLRSAEEVRALLEELKARYRELSKEIAEALEKYE
B15: traf2_out_5_192_2336 (protein)
chain: SAEEEARERRLRERAEEILREAEERAKKISERTGLDYATVLATLAFSRVVARAESAEEARLMLDYIVEMITARDPSWAPIAEGEKAAALRAIDAIEAAEP
B16: traf2_out_20_38_2023 (protein)
chain: SMEEEEEEKLKELVEVANKAYDEYSAKFAKWKAEGKTVEEIAEEVKKEIRELLSKAGLEEEAEILIEDVDLALKSPNAERLLIRTLARAVALVKQKELQK
B17: traf2_out_13_95_1070 (protein)
chain: TRELARRINELADRAEERALALLAAAQAELADDPEAVAVLDEAARLAETRGIRAAIALLREAQAAHPEHREAFDALIAELEEIRRELGREVAKLIKEAEE
B18: traf2_out_6_156_2375 (protein)
chain: MLEKILEEAKKKIEELIKELAKASEEKKIAYISRIAGAVYRALQRMREAGASVEEIKKAVEELKKVAEEKAKEAGLDQDTIDLLLASIDAVGKVALEEAK
B19: traf2_out_17_178_1676 (protein)
chain: TKEEKRKKISELTDKYIDLAEATAARLLALAEAEGFMTPEELAALRAAQRRGNGRLVEALLERAIPRSPRAAEVAALLADYRARSRELAKEIAKALEEYE
B20: traf2_out_6_156_2412 (protein)
chain: MVEEILEKALEKVEELIKELAKASEEKKIAYISKIAGTAYRALQELREAGASLEEIEAFAEEFKKRTEELLKEAGLPEDTINLVLSALNAVFDVAIAEAK
B21: traf2_out_11_155_735 (protein)
chain: EEKQKLIQEMNDKIMELFEEARRRALEIARRAAERHPEHREEIEAAIEESKGFSYRSFILEMIRLFRELGLEEEAEELERLLEETQRKASKIVIETEKKL
B22: traf2_out_17_162_1539 (protein)
chain: SPTEERLEELERRLERLEEELKKLKEKSEKLDELSKEEISDLLVEVSELRREALRLAEELRRLAEETGSPRARELEERAERLAEELQRIANKIYKELEKK
B23: traf2_out_11_155_726 (protein)
chain: SKFKEAQNKIVDFNLEVGDELLKKVEEIIKEIEKEDPEVAKKLREVVEKYKKFSNRSAARAAIDLLREEGYEEYAERLEKALEEAQRKMSKKTQEIEKEL
B24: traf2_out_6_3_2516 (protein)
chain: MEESIRKDAETVLENMGITTAEQLKRLVKAEVNAVKKLVSRKDVDEADLAGAESVLNLTRAMVEVAYEKLPDLTEEQKKEMLALIKEAEELVKKKRKELE
B25: traf2_out_6_3_2520 (protein)
chain: MEESIRRDARTVLENMGITTAEQLKRLVEANVNAVKKLVSRPDVDEADLAGARSVLALTRAMVDVAAETLPDLTPEQVAEMKALIKEAEELVEKKRKELE
B26: traf2_out_18_3_1943 (protein)
chain: KEEELKKISEEIDKIIDEVTARAREELDRLLAEHPELAAEAEALRADLDAGAGPFGILDELARLWERAGAADEAAAARAFLREKRKKLQELVDKYEELRK
B27: traf2_out_13_95_1132 (protein)
chain: SAETAKKIMEIADKMLDEILAILEELLKKAEAAGVGVEEIQKAIHLAEHHSVNEAIHLLRELAKKHPEFKAELEAAIAKIEAIREKAGREVAKILKEAAE
B28: traf2_out_1_27_1022 (protein)
chain: SDEEFTRLIRETDRKIAEVDLEEQKKVVKEALKEAAKWGLGDARMLARTLVASQNDEERQEAIKEASLEAFKELGAPEEVIEELERVFNSIIERKKKVLA
B29: traf2_out_18_167_1872 (protein)
chain: SAELKKKREELTDELVRYSTIRRALLLILEALKRSREEARRLLEEYVEKYPDSEVLREALEVFETKSDEEFRKFLEEKAEELQKEANEKYKELEELEKEE

Molecular target: T1, TRAF2, Q12933
Experiment: median log2 fold change of GCK-ALFA target abundance (FLAG IP / Myc IP barcode read proportion) (log2 ratio); each designed protein is fused to an ALFA-tag nanobody in HEK293 cells to bring the named protein to FLAG-tagged glucokinase (GCK); Myc marks an untargeted standard; higher = target protein stabilised (more abundant)
Details: target protein: 3xFLAG-MCP-GCK-ALFA reporter; HEK293 landing pad (RPLP)
Protocol: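 LABEL-seq trans screen in HEK293 landing-pad cells. Each de novo designed 100-aa effector handle, binding the indicated effector (E3 ligase, DUB or autophagy protein), is fused to a constant NbALFA target handle and induced with 2 ug/mL doxycycline. A FLAG-MCP-GCK-ALFA target and a Myc-MCP standard reporter were transfected, and after 48 h circRNA barcodes were recovered by anti-FLAG and anti-Myc IP and sequenced. The value is the median across barcodes (at least 3 per design) of log2(FLAG/Myc read-proportion ratio), with the two transfection replicates pooled. Negative values mean degradation and positive values mean stabilisation of the target.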

| Binder | median log2 fold change |
| --- | --- |
| B1 | -0.43 |
| B2 | -0.0673 |
| B3 | 0.0558 |
| B4 | -0.861 |
| B5 | -0.841 |
| B6 | -0.0407 |
| B7 | 0.161 |
| B8 | 0.337 |
| B9 | 0.222 |
| B10 | 0.226 |
| B11 | 0.311 |
| B12 | -0.194 |
| B13 | 0.429 |
| B14 | -0.184 |
| B15 | -1.01 |
| B16 | -1.38 |
| B17 | -0.334 |
| B18 | 0.151 |
| B19 | -0.865 |
| B20 | 0.261 |
| B21 | -0.138 |
| B22 | 0.204 |
| B23 | 0.469 |
| B24 | -0.56 |
| B25 | -0.989 |
| B26 | 0.0947 |
| B27 | -0.315 |
| B28 | 0.214 |
| B29 | 0.106 |
